# HGIII-sPLA2 inh: human group III sPLA2 inhibitors, primary screen, biochemical, QFRET, BODIPY PC-A2 liposome substrate; Group 3 secretory phospholipase A2 (Homo sapiens), Q9NZ20; QFRET BODIPY PC-A2 liposome hydrolysis, fluorescence; inhibition, % at 12.2 µM; 370,000 compounds, 0.56% hits; AID 743126, 2013;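 active means inhibition above mean plus 3 SD of compounds lying within the high and low control bounds, cut at about 19% in these data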
# UBC13 polyUb: UBC13 polyubiquitin chain formation inhibitors, primary screen, biochemical, TR-FRET, uHTS. Ubiquitin-conjugating enzyme E2 N (Homo sapiens), P61088. inhibition, % at 20 µM. 330,000 compounds, 0.47% hits; in the data active means inhibition above about 45%, passing the limit was not always enough
# Target sequence (P61088 whole entry, looked up): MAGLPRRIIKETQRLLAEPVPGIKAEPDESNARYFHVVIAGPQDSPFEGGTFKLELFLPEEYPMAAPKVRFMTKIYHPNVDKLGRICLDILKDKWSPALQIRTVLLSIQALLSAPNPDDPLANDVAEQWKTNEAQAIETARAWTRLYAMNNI
# UBC9 SUMO inh: inhibitors of in vitro SUMOylation cascade, primary screen, biochemical, HTRF, uHTS. inhibition, % at 35 µM. SUMO-conjugating enzyme UBC9 (Homo sapiens), P63279. HTRF SUMOylation assay, SAE1/SAE2 + UBC9. 290,000 compounds, 0.36% hits; in the data active means inhibition above about 50%, passing the limit was not always enough
# Target sequence (P63279 whole entry, looked up): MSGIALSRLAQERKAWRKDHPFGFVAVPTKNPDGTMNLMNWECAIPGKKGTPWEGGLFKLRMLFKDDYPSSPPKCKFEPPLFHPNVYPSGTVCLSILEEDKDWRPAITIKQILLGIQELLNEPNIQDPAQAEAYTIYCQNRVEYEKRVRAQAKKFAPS
# GRIN3A LBD mod: binders of NR3A ligand-binding domain, primary screen, biophysical, differential scanning fluorimetry, uHTS | Tm shift relative to glycine control, % at 25 µM | NR3A LBD differential scanning fluorimetry, Tm shift; 0% = protein alone, 100% = glycine-bound protein | 340,000 compounds, 2.5% hits | Glutamate receptor ionotropic, NMDA 3A (GRIN3A) ligand-binding domain;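 active means melting temperature shift of at least 10% of the positive control shift, at one fixed dose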
# Numbers stand for hits; i = inactive; nt = not tested or not shown; ! = not active in a repeat. An excerpt weighted towards active compounds, which were near 3.3% of everything screened.
SMILES,HGIII-sPLA2 inh,UBC13 polyUb,UBC9 SUMO inh,GRIN3A LBD mod
CC(C)(C)C(=O)Nc1ccc(S(=O)(=O)N2CCC(c3nc4ccccc4[nH]3)CC2)cc1,i,i,nt,20.4
COc1ccccc1-c1sc2cc3c(cc2c1C#CCO)OCO3,i,i,nt,i
COc1ccc(NC(=O)c2ccc(CN3CCN(c4ccccc4)CC3)cc2)cc1,i,i,i,i
Oc1ccccc1-c1nc(NCc2ccco2)c2ccccc2n1,i,i,i,14
S=C1NC[C@H](c2ccccc2)N1CCCCC1CCCCC1,i,i,i,i
COc1ccc(NC(=O)c2cccc(N3C(=O)C4C5C=CC(C6CC56)C4C3=O)c2)cc1 (configuration not stated),i,i,i,22.6
CCOC(=O)c1cccc(NC(=O)Nc2ccc(OCC)cc2)c1,i,i,i,20
CC(C)(N[C@@H](Cc1c[nH]c2ccccc12)C(=O)NCC(c1ccccc1)c1ccccc1)C(=O)NC1CCCCC1,i,nt,nt,nt
COCCCNC(=O)C[C@H]1C[C@@]2(C(=O)OC)C(=C[C@H](C(C)(C)C)O[C@@H]2C)N(Cc2ccco2)C1=O,i,nt,nt,nt
CCOC(=O)[C@@]12CCCC3=C1N(CCC3)C(=O)[C@H]2CC(=O)NCCc1ccccc1OC,i,nt,nt,nt
CC(=O)Nc1ccc(NC(=O)CSc2nnc(CC(C)O)n2-c2ccccc2)cc1 (configuration not stated),i,i,i,i
COc1ccc2nc3sc(C(=O)N4CCN(C)CC4)cc3cc2c1,i,i,i,i
COC(=O)CSc1nc(C)cc(C(F)(F)F)c1C#N,i,i,i,i
CCOC(=O)c1c(C)n(C)c2ccc(OCC(O)CNC(CC)CO)cc12 (configuration not stated),i,i,i,i
CCOc1ccc(C=NNC(=O)c2cc(-c3ccc(Cl)cc3)n[nH]2)cc1,i,nt,nt,nt
COc1ccc(Oc2c(Br)cnn(Cc3cccc4ccccc34)c2=O)cc1,i,nt,nt,nt
COc1ccc(OC)c(NC(=O)Cn2cc(C#N)c3cc(Br)ccc32)c1,i,i,i,15
CCN1C(=O)CC2CCCC1C2 (configuration not stated),i,nt,nt,11
Oc1[nH]c2ccc(Br)cc2c1N=NC(=S)Nc1ccc(F)cc1,i,i,i,18
CC(=NNC(=O)CSc1nnc(-c2ccccc2)n1-c1ccccc1)c1cccc([N+](=O)[O-])c1,i,nt,nt,nt
Cc1nc(Nc2cccc(Cl)c2)c2oc3ccccc3c2n1,i,i,i,36
COc1ccc(C(=O)Nc2cccc(C)c2)cc1,i,i,i,17.4
Cc1ccc2sc(N(CCCN(C)C)C(=O)c3ccc(S(=O)(=O)N4CCc5ccccc5C4)cc3)nc2c1C,i,i,nt,14
COc1ccc(C(=O)Nc2cccc(NC(C)=O)c2)cc1,i,nt,nt,nt
COCCNC(=O)COc1ncnc2ccc(Br)cc12,i,i,i,13
SMILES,HGIII-sPLA2 inh,UBC13 polyUb,UBC9 SUMO inh,GRIN3A LBD mod
NNc1nc(NCc2ccccc2)nc(N2CCOCC2)n1,i,i,i,14
Cc1nn(Cc2ccccc2)c(C)c1/C=N/NC(=O)CNc1cccc(C(F)(F)F)c1,i,i,i,13
CC(=O)OCC(=O)NCC1CCN(C(=O)C(=O)c2cc3ccccc3o2)CC1,i,nt,nt,nt
CC1CCc2sc(NC(=S)NC(=O)c3ccccc3)c(C#N)c2C1 (configuration not stated),i,i,i,22.5
ClCc1csc(-c2ccc(Cl)cc2)n1,i,i,i,13
COc1ccc2c(CC(=O)OCC(=O)c3ccccc3OC)coc2c1,i,i,i,i
Cc1ccc(-n2c(N)c(C#N)c(-c3ccc(Cl)cc3)c(C#N)c2=O)cc1,i,i,i,20
O=C(Cc1csc(NC(=O)Nc2ccc(Cl)cc2)n1)NC1CCCC1,i,i,nt,13
CCOCCCn1c(=NC(=O)c2cccnc2)c(C(=O)OCC)cc2c(=O)n3ccccc3nc21,i,i,i,14!
CCOc1ccc(N(CC(=O)Nc2c(C)n(C)n(-c3ccccc3)c2=O)S(=O)(=O)c2cc(OC)ccc2OC)cc1,i,nt,nt,nt
O=C(N=Nc1c(O)[nH]c2ccc(Br)cc12)c1cc(-c2cccc3ccccc23)n[nH]1,i,i,i,16
O=C1Nc2cc(C(=O)NCCCN3CCCC3)ccc2S/C1=C\c1ccccc1,i,i,i,i
COC(=O)N/N=C/c1ccc(OC(=O)/C=C/c2ccco2)cc1,i,i,i,11
CC(C)c1ccc(S(=O)(=O)Nc2ccc(SC(F)F)cc2)cc1,i,i,i,13.0
CCCc1c(C)c2ccc(OCC(C)=O)cc2oc1=O,i,i,i,12
CC(C)c1ccc(NC(=O)Cn2nnc(C(=O)NCc3ccco3)c2N)cc1,i,i,i,12

# From PubChem BioAssay
